# Sampled rows, rich in hits. Any-hit rate of the full collection: about 3.1%.
# RAD52 anneal inh: blocks human RAD52 DNA annealing | recombinant RAD52 DNA annealing, FRET fluorescence | inhibition, % at 18.7 µM | 360,000 compounds, 0.46% hits;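 active = every replicate showing at least 50% inhibition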
# dFosB activator: mouse delta FosB homodimer activation | P13346 | purified delta FosB, TAMRA-CDK5 oligo fluorescence polarization; percent of positive-control signal above neutral wells | activation, % at 25 µM | 340,000 compounds, 0.99% hits;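 active = mean activation above about 17%, with every replicate also reaching it, limit read from the data, passing the limit was not always enough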
# AF4-AF9 inh: inhibitors of human MLL-AF4/AF9 interaction. AID 651704. 350,000 compounds, 0.47% hits. AlphaScreen, biotin-AF4 peptide binding to FLAG-AF9. inhibition, % at 10 µM. P42568;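 active = every replicate reaching a set inhibition limit, whatever the replicate mean, cut at about 25% in these data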;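 also: 0% = plate neutral control median and 100% = total signal loss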
# Target sequence (P42568 whole entry, looked up): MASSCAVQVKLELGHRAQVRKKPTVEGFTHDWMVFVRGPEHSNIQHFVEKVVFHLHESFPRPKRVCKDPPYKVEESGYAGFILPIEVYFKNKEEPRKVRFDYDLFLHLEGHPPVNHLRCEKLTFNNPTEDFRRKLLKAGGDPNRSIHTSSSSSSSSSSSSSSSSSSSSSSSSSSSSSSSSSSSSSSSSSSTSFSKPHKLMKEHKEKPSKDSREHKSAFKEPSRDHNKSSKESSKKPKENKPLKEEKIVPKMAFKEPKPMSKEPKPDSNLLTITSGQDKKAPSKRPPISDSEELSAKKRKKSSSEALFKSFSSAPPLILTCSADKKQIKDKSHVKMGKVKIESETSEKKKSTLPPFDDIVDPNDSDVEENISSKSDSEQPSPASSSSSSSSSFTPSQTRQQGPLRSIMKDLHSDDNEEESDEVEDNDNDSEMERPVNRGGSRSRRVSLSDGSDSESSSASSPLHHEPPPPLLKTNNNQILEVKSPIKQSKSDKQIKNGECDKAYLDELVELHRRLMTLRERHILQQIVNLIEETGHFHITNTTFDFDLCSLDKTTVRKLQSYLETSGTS
# RAD54 branch: inhibitors of human RAD54 branch migration; RAD54 Holliday junction branch migration, FAM/BHQ fluorescence; 360,000 compounds, 0.14% hits; inhibition, % at 10.4 µM; AID 602329; Q92698;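 active = mean normalized replicate activity at least 40 and at least half of replicates scoring 40 or more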;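 also: 0% = median of neutral control wells and 100% = median of positive control wells; inhibitors cause a drop in the FAM fluorescence signal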
# DENV2 CPE rescue: protects cells from dengue virus 2 cytopathic effect; DENV2-infected cells, cytopathic effect rescue, plate reader; CPE inhibition, % at 9.99 µM; 350,000 compounds, 1.7% hits; AID 651640; in the data active = CPE inhibition above about 20%, passing the limit was not always enough; tested in BHK-21 cells;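 also: 0% = median of neutral control wells and 100% = median of positive control wells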
# GSIS activator: primary screen for activators of insulin secretion dependent on glucose, INS-1E cells, GLuc reporter luminescence; INS-1E GLuc reporter insulin secretion, 2-3 h; activation, % at 16.6 µM; 370,000 compounds, 0.61% hits; AID 743287;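 active = lowest replicate activation of at least 40%, so every replicate reaches that level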;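 also: 0% = median of neutral control wells and 100% = median of IBMX positive control wells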
# * = called active by the depositor; nt = no result shown; ! = not confirmed by another sample.
SMILES,RAD52 anneal inh,dFosB activator,AF4-AF9 inh,RAD54 branch,DENV2 CPE rescue,GSIS activator
CCN1C(=O)[C@H]2[C@@H](c3ccc(OC)cc3)N3C(=O)CN(Cc4ccccc4)C(=O)[C@@]3(Cc3ccccc3)[C@H]2C1=O,-19,1,-16,2,nt,-5
CNC(=O)C[C@H]1CC[C@@H]2[C@H](COC[C@H](O)CN2S(=O)(=O)c2ccccc2Cl)O1,nt,nt,nt,-1,9,2
CCNC(=O)c1cc2c(c(-c3cccc(-c4cncnc4)c3)n1)[C@@H](CCO)N(C(C)=O)C2,0,nt,-22,-9,40*!,0
O=C1CC(NS(=O)(=O)c2cccs2)CN1c1cccc(F)c1 (stereo unspecified),-7,2,-1,nt,19,46*
CCN(CC)c1ccc(N=Cc2ccccc2[N+](=O)[O-])cc1,25,1,21,5,13,nt
O=C(NCCCN1CCOCC1)c1cc2c([nH]c3ccccc32)c(-c2cccc(Br)c2)n1,5,3,10,13,-1,-7
C[C@H]1CCCCO[C@@H](CN(C)Cc2ccccc2)[C@@H](C)CN([C@@H](C)CO)C(=O)c2cc(NS(=O)(=O)c3ccc(Cl)cc3)ccc2O1,39,nt,7,-3,-20,-30
Cc1noc(C)c1NC(=O)N(C)C[C@@H]1OCCCC[C@H](C)Oc2ccc(NC(=O)Nc3ccccc3)cc2C(=O)N([C@@H](C)CO)C[C@H]1C,nt,nt,nt,nt,nt,-2
CN(Cc1ccccc1)C(=O)c1ccc(NC(=O)Cc2ccc(NC(=O)C3CCN(C(=O)C4CCC4)CC3)cc2)cc1,-7,-14,8,9,53*,1
O=C(CCN1CCN(C(c2ccccc2)c2ccccc2)CC1)N/N=C/c1ccc(O)cc1O,nt,37*,nt,nt,nt,-2
CC(C)NC(=O)Nc1ccc2c(c1)C(=O)N([C@@H](C)CO)C[C@@H](C)[C@@H](CN(C)Cc1ccc(C(F)(F)F)cc1)O2,6,nt,0,-24,-6,-3
COc1ccc(NC(=O)CCCN2C(=O)CN(C)C2=O)c(OC)c1,8,3,33*,6,1,nt
COc1ccc2c3c(n(C)c2c1)[C@H](CO)NCC31CCN(S(=O)(=O)c2cccc(C)c2)CC1,55*,nt,19,nt,5,-22
CN1c2ccc(-c3cccc(C#N)c3)cc2[C@@H]2[C@@H](CCN2S(=O)(=O)c2cccc(F)c2)[C@@H]1CO,nt,nt,nt,2,73*,-6
COC(=O)c1ccc(Cn2c(O)c(N=NC(N)=S)c3ccccc32)o1,-5,-21,4,nt,-5,64*
CO[C@@H]1CN(C)C(=O)c2cc(NC(=O)Nc3cc(F)ccc3F)ccc2OC[C@H](C)N(C(=O)c2cnccn2)C[C@H]1C,3,nt,0,8,10,-16
COc1ccc(CN(C)C[C@H]2OCCCC[C@@H](C)Oc3ccc(NS(=O)(=O)c4ccc(Cl)cc4)cc3C(=O)N([C@@H](C)CO)C[C@H]2C)cc1,55*,nt,10,-7,14,-11
O=S(=O)(c1ccc(=S)[nH]c1)N1CCCCC1,3,1,-1,5,2,nt
COc1ccc(S(=O)(=O)N2CCCCC2)cc1NC(=O)C1CC1C (stereo unspecified),-3,-10,0,3,6,40*
COc1ccccc1C#Cc1cnc2c(c1)C(=O)N([C@H](C)CO)C[C@H](C)[C@@H](CN(C)C(C)=O)O2,3,nt,1,-2,-2,-4
CCN(CC)C(=O)[C@H]1C[C@H](CC(=O)NCCCN(C)C)C(=O)N2CCc3c([nH]c4cc(-c5ccco5)ccc34)[C@]12C,29,-15,20,8,1,2
CCCCCCSc1ccc(-c2nc3ccc(Cl)cn3c2NCCCC)cc1OC,-15,-1,19,-2,-1,-3
C[C@@H]1CN([C@H](C)CO)C(=O)c2cccc(NS(=O)(=O)c3ccc(F)cc3)c2O[C@@H]1CN(C)C,-6,nt,-3,4,10,5
Cc1nc(CN2CCN(S(=O)(=O)c3c(Cl)cc(Br)cc3Cl)CC2)cs1,2,-8,4,nt,-5,68*
Cc1ccccc1S(=O)(=O)N1CCCCN2[C@H](CO)[C@@H](c3ccc(-c4ccccc4)cc3)[C@H]2C1,70*,nt,0,6,-2,nt
SMILES,RAD52 anneal inh,dFosB activator,AF4-AF9 inh,RAD54 branch,DENV2 CPE rescue,GSIS activator
O=C(Nc1ccc2c(c1)OCCO2)C(c1ccnc2ccccc12)n1c(=O)c(-c2ccco2)nc2ccccc21 (stereo unspecified),-11,nt,6,nt,50*,-3
COC(=O)COc1ccc2c(-c3ccc(OC)cc3)cc(=O)oc2c1,nt,-18,nt,5,nt,nt
C[C@@H]1CN([C@@H](C)CO)S(=O)(=O)c2ccc(-c3cccnc3)cc2O[C@H]1CN(C)C(=O)C1CC1,nt,nt,nt,nt,nt,18
CN1c2ccc(Br)cc2[C@@H]2[C@@H](CCN2C(=O)C2CCCCC2)[C@@H]1CO,6,nt,1,5,67*,-34
C[C@@H]1CCCCO[C@H](CN(C)CC2CC2)[C@H](C)CN([C@H](C)CO)C(=O)c2cc(NS(=O)(=O)c3ccc(F)cc3)ccc2O1,6,nt,1,nt,29*,-2
CC(C)NC(=O)N(C)C[C@H]1OCCCC[C@@H](C)Oc2ccc(NC(=O)CCCN(C)C)cc2C(=O)N([C@@H](C)CO)C[C@H]1C,-41,nt,-2,11,-1,8
C[C@@H]1CCCCO[C@H](CN(C)C(=O)NC2CCCCC2)[C@@H](C)CN([C@@H](C)CO)C(=O)c2cc(NC(=O)c3ccccc3)ccc2O1,nt,nt,nt,-4,13,-16
CNC(=O)c1[nH]cnc1C(=O)Nc1ccc(Cl)cc1,-9,-4,-8,-1,41*,16
C[C@H](CO)N1C[C@H](C)[C@H](CN(C)Cc2ccc(C(F)(F)F)cc2)Oc2ccc(N(C)C)cc2C1=O,1,nt,11,6,40*,-16
Cc1noc(C)c1S(=O)(=O)Nc1ccc2c(c1)C(=O)N([C@@H](C)CO)C[C@H](C)[C@@H](CN(C)Cc1ccc(Cl)c(Cl)c1)OCCCC[C@H](C)O2,30,nt,1,nt,23*,-11
CCc1cc(=O)oc2cc(C)cc(OC(C)C(=O)NC(Cc3c[nH]c4ccc(O)cc34)C(=O)O)c12 (stereo unspecified),-11,0,-1,1,68*,1
COc1ccc2c3c([nH]c2c1)[C@@H](CO)N(C(C)=O)CC31CCN(Cc2cc(-c3ccccc3)on2)CC1,12,nt,36*,nt,6,-22
CCCNC(=O)N1[C@H](C#N)[C@H](c2ccc(-c3cccnc3)cc2)[C@H]1CO,14,nt,-3,-5,-6,4
Cc1nn(Cc2ccccc2)c(C)c1NC(=O)c1cc2nc(-c3ccco3)cc(C(F)(F)F)n2n1,nt,0,nt,-2,nt,nt
O=C(c1cnccn1)N1CC(=O)N2[C@@H](CO)[C@@H](c3ccc(C#CCc4ccccc4)cc3)[C@@H]2C1,-2,nt,-2,nt,-3,0
CCC(CC)NCCOC(=O)c1ccc([N+](=O)[O-])cc1,0,4,26*,-5,-4,-4

# Source: PubChem BioAssay (Broad Institute)
